An excerpt weighted towards active compounds, which were near 3.8% of everything screened.
S2 tox: Viability Counterscreen for Primary qHTS for Inhibitors of ATXN expression. S2 cells (HEK-293 line with an ATXN2-luciferase reporter) viability, CellTiter-Fluor protease fluorescence, 24 h. AID 651635, 2014. Potency, µM (highest dose often 56.7 µM), usual class: cytotoxic. 0.49% of 400,000 active; note: nearly all actives have a fitted effect of over 40% in size
HepG2 viability: qHTS for Inhibitors of TGF-b: Cytotox Counterscreen | HepG2 CAGA-GFP viability, ATP luminescence, 18 h | Potency, µM (top dose mostly 46.1 µM), inactives show at the highest dose activity change, negative = cytotoxicity, most hits filed as cytotoxic | 0.76% of 410,000 active | AID 588856, 2011
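CellTiter-Glo luminescence gave cytotoxicity after 18 hours at 37 degrees C. The cells were HepG2 CAGA-GFP in 1% FBS DMEM, stimulated with 500 pg/mL TGF-beta after compound addition. %Activity was normalised to no-cell wells (complete cell-killing) and DMSO (no toxicity), and curves were fitted and classified.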
A549 tox-1: Nrf2 qHTS screen for inhibitors: counterscreen for cytotoxicity; A549 ARE-Fluc cells, CellTiter-Fluor viability, 18-24 h; Potency, µM (doses to about 46 µM), without a hit: top-dose activity change, negative = cytotoxicity, most hits filed as inhibitors; 0.16% of 390,000 active; AID 504648, 2011; note: % is set by controls: 0 for no effect and ±100 for the full control effect
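A549 ARE_Fluc cells in 5% FBS OPTI-MEM were exposed to compounds in concentration-response for 18-24 h at 37 deg C. Viability was read by CellTiter-Fluor fluorescence (Ex 405/Em 525) after 30 min, before the luciferase read.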
Nrf2 inh: Nrf2 qHTS screen for inhibitors | A549 ARE-Fluc reporter, luciferase luminescence, 18-24 h | Potency, µM (doses to about 46 µM), for the others: at the highest dose activity change, negative = inhibition, usual class: inhibitors | 2.1% of 360,000 active; note: % is set by controls: 0 for no effect and ±100 for the full control effect; nearly all actives have a fitted effect of over 60% in size
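Two sequential reads on A549 ARE_Fluc cells exposed to compound for 18-24 h: a CellTiter-Fluor fluorescence read for viability, then a luciferase luminescence read for Nrf2/ARE activity.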
TGFb inhibitor: qHTS for Inhibitors of TGF-b; HepG2 CAGA-GFP TGF-b/SMAD3 reporter, GFP fluorescence, 18 h; TGF-beta stimulated, 500 pg/mL final; Potency, µM (doses to about 46.1 µM), without a hit: top-dose activity, negative = inhibition, actives largely listed as inhibitors; 1.2% of 410,000 active; note: % is set by controls: 0 for no effect and ±100 for the full control effect; nearly all actives have a fitted effect of over 65% in size
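Using HEPG2 CAGA-GFP reporter cells at 1000 cells/well, we pinned test compounds, stimulated with recombinant TGF-beta (500 pg/mL final) and measured total well GFP after 18 h.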
ATXN2 expr inh: Primary qHTS for Inhibitors of ATXN expression. HEK-293 ATXN2-luciferase reporter, luminescence, 24 h. Potency, µM (titrated, usually from 57 µM), without a hit: top-dose activity change, negative = inhibition, most hits filed as inhibitors. 0.72% of 360,000 active. AID 1745845, 2022; note: % is set by controls: 0 for no effect and ±100 for the full control effect; nearly all actives have a fitted effect of over 55% in size
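qHTS (up to 57 uM final) was run with 24 h compound exposure of reporter cells at 37 °C. Each well was multiplexed: SteadyGlo luminescence measured ATXN2-luciferase expression after a fluorogenic Gly-Phe-AFC viability readout (25 uM final).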
FLuc counter 3: Nrf2 qHTS screen for inhibitors: Purified Fluc Biochemical Counterscreen for Hit Validation | shares compounds with Nrf2 inh | purified firefly luciferase, luminescence inhibition | Potency, µM (highest dose often 57.5 µM), without a hit: top-dose activity change, negative = inhibition, usual class: inhibitors | 4% of 1,400 active; note: % is set by controls: 0 for no effect and ±100 for the full control effect; nearly all actives have a fitted effect of over 65% in size
Target sequence (P08659 whole entry, looked up): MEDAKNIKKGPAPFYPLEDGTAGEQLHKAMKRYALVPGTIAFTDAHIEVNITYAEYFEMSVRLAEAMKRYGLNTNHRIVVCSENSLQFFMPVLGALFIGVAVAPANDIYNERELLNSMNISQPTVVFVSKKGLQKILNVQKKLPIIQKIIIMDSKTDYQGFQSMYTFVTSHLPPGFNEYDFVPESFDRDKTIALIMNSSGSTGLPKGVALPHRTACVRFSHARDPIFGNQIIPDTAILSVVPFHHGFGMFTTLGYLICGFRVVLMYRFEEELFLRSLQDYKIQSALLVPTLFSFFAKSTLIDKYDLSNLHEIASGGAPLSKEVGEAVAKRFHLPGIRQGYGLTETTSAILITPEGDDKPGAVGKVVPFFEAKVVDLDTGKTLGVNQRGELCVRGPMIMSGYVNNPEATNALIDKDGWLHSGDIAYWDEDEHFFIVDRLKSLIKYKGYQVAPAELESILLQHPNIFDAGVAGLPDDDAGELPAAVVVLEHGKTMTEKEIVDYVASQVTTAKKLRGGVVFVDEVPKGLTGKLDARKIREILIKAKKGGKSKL
A549 tox-2: Nrf2 qHTS screen for inhibitors: A549 ARE-Fluc Cytotoxicity Counterscreen for Hit Validation. shares compounds with Nrf2 inh. A549 ARE-Fluc cells, cytotoxicity counterscreen. Potency, µM (top dose mostly 46.1 µM), without a hit: at the top dose activity change, negative = cytotoxicity, hits mostly inhibitors. 2% of 1,400 active. AID 720523, 2013;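 note: cells exposed to compounds for 18 to 24 hours; % is set by controls: 0 for no effect and ±100 for the full control effect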
Nrf2 ARE inh: Nrf2 qHTS screen for inhibitors: Nrf2 A549 ARE-Fluc Confirmation Assay for Hit Validation; shares compounds with Nrf2 inh; Potency, µM (doses to about 46.1 µM), for the others: top-dose activity change, negative = inhibition, most hits filed as inhibitors; AID 720524, 2013; A549 ARE-firefly luciferase reporter, luminescence; 74% of 1,400 active; note: % is set by controls: 0 for no effect and ±100 for the full control effect; nearly all actives have a fitted effect of over 65% in size
The depositor's hits bear a star; i = inactive; ? = inconclusive; / = no result given. Calls come from the whole dose curve; as a rule, active = well fitted curve in the direction sought with a large enough effect; inconclusive = small, poorly fitted or top-dose-only effect, or another doubt; inactive = no such curve, though single readings can be large; an effect the other way counts as inactive or inconclusive. Potency is the fitted concentration of half-maximal effect.

SMILES	S2 tox	HepG2 viability	A549 tox-1	Nrf2 inh	TGFb inhibitor	ATXN2 expr inh	FLuc counter 3	A549 tox-2	Nrf2 ARE inh
COCCNC(=S)N/N=C(\C)c1ccc(-n2ccnc2)cc1	i	-21.7%	21.3%	/	?	1.3%	/	/	/
Cc1cccc(C(=O)Nc2nc(-c3nnn(-c4cc(C)ccc4C)c3C)ns2)c1	/	-38.5%	-13.7%	9.2µM*	?	/	-15.4%	-14.1%	7.31µM*
CCCCCCn1c(/C=C/c2ccccc2)nc2ccccc21	/	-66.3%	10.1%	?	15.8µM*	/	/	/	/
COc1ccc(S(=O)(=O)N2CCN(CCOc3ccc(Br)cc3)CC2)cc1OC	i	-46.1%	-15.6%	5.8µM*	?	/	-11.1%	?	7.31µM*
COC(=O)C1=C(C(=O)OC)[C@@H]2N(Cc3ccccc3)c3ccccc3[C@@]23C[C@@H](C(=O)OC)N(C(C)=O)C3=N1	?	-14.9%	-4.5%	1.5%	-10.9%	-10.3%	/	/	/
O=S(=O)(c1cccc(O)c1)N1CCN(S(=O)(=O)c2c(F)cccc2F)CC1	/	/	-0.8%	3.4%	/	/	/	/	/
C/C(Cl)=C\Cn1c(NCCc2ccccc2)nc2c1c(=O)n(C)c(=O)n2C	i	-20.9%	-16.1%	2.91µM*	-12.9%	?	0.8%	-11.4%	7.31µM*
CCCN(CCC)CCCNC(=O)C1CCN(c2nc3ccc(CC)cc3s2)CC1	/	-50.6%	-1.0%	?	?	/	/	/	/
CN1CCN(c2nc(-c3ccccn3)nc3ccccc23)CC1	?	-45.7%	-15.5%	4.5%	12.1%	?	/	/	/
COCCNC(=O)C1(C)CCN(C(=O)c2ccc(C(F)(F)F)nc2C)C1 (centres undefined)	i	-3.6%	/	/	8.6%	11.1%	/	/	/
O=C(N/N=C/c1ccc([N+](=O)[O-])s1)c1ccccc1Br	?	10µM*	?	9.2µM*	11.2µM*	?	?	-18.8%	5.8µM*
Cc1nnsc1C(=O)NC1CCCc2c1cnn2-c1ccc(C(C)(C)C)cc1 (centres undefined)	i	-24.6%	?	2.06µM*	13.0%	-23.2%	?	-12.8%	/
O=C(N/N=C/c1c(O)ccc2ccccc12)c1cccnc1	?	1.7%	-7.3%	?	5.0%	?	/	/	/
CCOc1cc(CNCCc2ccc(S(N)(=O)=O)cc2)ccc1OCc1ccccc1	?	-34.7%	?	/	39.4%	?	/	/	/
COC(=O)c1ccc2c(c1O)C(=O)c1ccccc1C2=O	?	-35.0%	?	3.26µM*	-13.0%	-9.5%	10.7µM*	3.66µM*	3.66µM*
CCCCCNCc1ccc(Cl)cc1	i	-7.6%	0.8%	-1.3%	-0.8%	-5.2%	/	/	/
CC(Oc1ccc(Cl)cc1Cl)C(=O)Nc1ccc2oc(-c3ccncc3)nc2c1 (centres undefined)	i	-16.1%	?	4.61µM*	0.0%	-31.8%	3.3%	-16.3%	8.2µM*
COc1ccccc1C(=O)Nc1ccnn1C1CCN(Cc2cn(C)c3ccccc23)CC1	?	-42.2%	-15.4%	?	11.2µM*	/	/	/	/
O=C(NCCc1ccccc1)c1ccc(CSc2nc3cccnc3n2Cc2ccccc2)cc1	i	-27.6%	-13.8%	?	?	-6.6%	/	/	/
CCN(CC(=O)NCc1cccs1)C(=O)COc1ccc(C(C)=O)cc1	i	7.9%	1.8%	2.0%	6.7%	2.5%	/	/	/
COc1ccc(CC(=O)NCC(C)(C)N2CCOCC2)cc1	i	69.8%	1.8%	2.5%	11.5%	-4.0%	/	/	/
COc1cccc2[nH]c3c(N4CCc5ccccc5C4)ncnc3c12	i	0.3%	?	?	18.5%	-34.6%	/	/	/
NC(=O)c1ccc(NC(=O)C#Cc2ccccc2)cc1	?	-32.1%	-17.7%	4.61µM*	?	4.7%	?	?	5.8µM*
O=C(Nc1ccc(S(=O)(=O)N2CCCC2)cc1)c1ccc(CN2CCOCC2)cc1	?	-6.5%	-13.5%	4.11µM*	?	?	-1.9%	-7.8%	8.2µM*
CCN(CC)S(=O)(=O)c1ccc2oc(C(=O)NCc3ccc(F)cc3)c(C)c2c1	i	-22.8%	-16.1%	6.51µM*	5.7%	-27.7%	-1.5%	-5.7%	23.1µM*
SMILES	S2 tox	HepG2 viability	A549 tox-1	Nrf2 inh	TGFb inhibitor	ATXN2 expr inh	FLuc counter 3	A549 tox-2	Nrf2 ARE inh
C[C@@H](NC(=O)[C@@H]1CCCN1C(=O)[C@@H]1CCCN1C(=O)c1ccccc1)c1ccccc1	i	/	/	/	/	-7.9%	/	/	/
COc1ccccc1CNC(=O)c1nn(C)c2c1CS(=O)(=O)c1ccccc1-2	i	-8.0%	2.4%	2.3%	-7.5%	-10.1%	/	/	/
Cc1ccc2c(c1)cc(C(=O)NCc1ccc(F)cc1)n2C	?	-0.9%	-7.7%	?	23.5%	142.7%	/	/	/
CN1CCOc2cc(S(=O)(=O)NCc3ccc(S(N)(=O)=O)cc3)ccc21	?	7.1%	-1.5%	7.0%	-17.1%	3.5%	/	/	/
Cc1cc2c(=Cc3ccc(N(C)C)cc3)c3ccccc3n2[n+]1C	?	-29.3%	16.4µM*	2.59µM*	6.31µM*	10µM*	-22.0%	?	6.51µM*
O=C(NNC(=O)c1cccc(S(=O)(=O)N2CCc3ccccc32)c1)c1ccccc1	i	-10.5%	-28.4%	8.2µM*	-23.7%	-27.0%	-19.3%	-2.1%	5.17µM*
